Out of some 50,000 compounds screened, about 800 (1.6%) showed an effect of 50% or more. What follows is part of a selection rich in strong results, with near analogues and random picks from the rest.

In this test the target is Bcl-2-like protein 10 (Homo sapiens) (UniProt Q9HD36). As to the kind of experiment: TR3 peptide-Bcl-B binding displacers, biochemical primary FP assay, phenotype converters (AID 1240).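 Note: 0% = Bcl-B with tracer peptide and DMSO and 100% = tracer peptide lacking Bcl-B.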 The conditions noted are these: GST-Bcl-B / FITC-TR3 peptide fluorescence polarization; stronger effect = higher value; compound at 3.75 mg/L. (In general: Polarisation of emitted light reports the rotation of a fluorescent probe.)
Sequence of Bcl-2-like protein 10 (Homo sapiens) (Q9HD36 whole entry, looked up): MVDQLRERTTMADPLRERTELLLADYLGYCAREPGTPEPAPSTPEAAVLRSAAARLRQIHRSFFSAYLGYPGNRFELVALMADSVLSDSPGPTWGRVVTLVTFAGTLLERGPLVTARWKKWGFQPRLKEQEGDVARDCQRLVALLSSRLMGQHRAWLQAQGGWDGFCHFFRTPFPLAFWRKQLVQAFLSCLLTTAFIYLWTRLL
Take `O=C(Nc1ccc2oc(-c3ccccc3)nc2c1)c1ccncc1`: the displacement was -3.2%. Under `COC(=O)c1ccccc1NC(=O)c1cc(-c2ccc(OC)cc2OC)nc2ccccc12` stands -3%; under `COc1ccccc1NC(=O)CCN1C(=O)S/C(=C/c2ccc(OC)c(OC)c2)C1=O`, 34.6%; under `O=C1OC(c2ccccc2I)=N/C1=C\c1cccc([N+](=O)[O-])c1`, -4%.

Take `CC1=C(C(=O)OC2CCCCC2)C(c2ccc(N(C)C)cc2)NC(=O)N1` (stereo not drawn): the displacement stood at 99.1%. Under `COc1cc2nc(-c3ccc(Oc4ccc([N+](=O)[O-])cc4)cc3)oc(=O)c2cc1OC` stands 10.6%; under `COc1cc(OC)c(OC)cc1/C=N/NC(=O)CSc1nc2ccccc2[nH]1`, 0.1%; under `COC(=O)C1=NN(C(C)=O)C(O)(c2ccccc2)C1` (stereo not drawn), 2.1%. Under `CCN(CC)c1ccc(NC(=O)COc2ccc(OC)cc2)cc1` stands -5%; under `O=C(/C=C/c1ccc(S(=O)(=O)Nc2ccccc2)cc1)C1C(=O)c2ccccc2C1=O`, 31.1%; under `COc1ccc(C2CC(=O)C3=C(C2)Nc2ccccc2NC3c2cccs2)cc1OC` (stereo not drawn), -4.5%. With `Cc1cc(/C=C2/SC(=S)NC2=O)c(C)n1-c1ccccc1`, the displacement is -39.7%. For `COc1cc(/C=C(\C#N)c2nc3ccccc3[nH]2)c(Br)cc1O` the value was -96.8%; for `COc1ccc(/C=C2\C=C(c3ccc(C)cc3)OC2=O)cc1C`, 10.4%; for `COC(=O)C1=C(C)N(c2ccc(C)c(C)c2)/C(=C\c2ccc(OCC(=O)Nc3ccccc3OC)cc2)C1=O`, 68%.

For the compound `O=C(Nc1cccc(-c2nc3cc(Cl)ccc3o2)c1)c1cccc([N+](=O)[O-])c1`, the displacement was -3.3%. On to `O=C1NC(=O)N(c2ccccc2)C(=O)/C1=C\c1cccn1-c1cccc([N+](=O)[O-])c1`, for which the displacement was -2.6%.

For `COc1ccc(C=C2NC(=S)N(c3ccccc3)C2=O)c(OC)c1`, the displacement came out at 3.7%.

In the case of `C=CCn1c(O)c(/C=C2\C=Nc3ccccc32)c(=O)[nH]c1=S`, the displacement turned out to be -2.9%.

Consider `COc1ccc(C2CC(c3ccc(F)cc3)=NN2c2ccccc2)cc1OC` (stereo not drawn), for which the displacement was found to be 64.4%. With `Cc1ccc(-c2cc(NC(=O)c3ccc(Cl)cc3Cl)n[nH]2)cc1`, the displacement was 9.9%. Turning to `NC(=O)c1ccccc1N=Cc1cc(Cl)cc(Cl)c1O`, the displacement worked out at -7.2%.

In the case of `O=C1NC(=Nc2ccc(Br)cc2)S/C1=C\c1ccc(O)cc1`, the displacement is 10%. For `O=C1NC(=S)N/C1=C\c1ccc(Oc2ccc([N+](=O)[O-])cn2)cc1` the value was 101%; for `CCOC(=O)c1ccc(NC(=O)c2cc(-c3cccs3)nc3ccccc23)cc1`, 4.7%. Under `N#C/C(=C\c1ccccc1Cl)c1nc(-c2cccs2)cs1` stands -9.2%; under `COc1cc([N+](=O)[O-])ccc1-c1ccc(/C=C2\C(=O)NC(=S)N(c3ccc(Cl)cc3)C2=O)o1`, 16.2%; under `Cc1nc2sc(C(=O)c3ccc(Br)cc3)c(N)c2c(C)c1C`, 132%. `Cc1ccc2nc(-c3ccc(OC(=O)c4ccccc4F)cc3)sc2c1`: the displacement turned out to be 76.4%. For `COc1cc(C)nc(Nc2nc(C)c3cc(C)ccc3n2)n1` the value was 107%; for `CCOc1ccc(NC(=O)/C=C/c2ccc(Cl)cc2)cc1`, 10.1%. For `COc1cc(C(=O)N2CCN(Cc3cccc(Oc4ccccc4)c3)CC2)cc(OC)c1OC` the value was 132%; for `O=C1C2=C(Nc3ccccc3SC2c2ccc([N+](=O)[O-])cc2)c2ccccc21` (stereo not drawn), -6%; for `CCOC(=O)c1ccc(-c2ccc(/C=C3/SC(N)=NC3=O)o2)cc1`, -27.3%. On to `Cc1ccccc1C(=O)Nc1cccc(NC(=O)c2ccc(-c3cccc(Cl)c3)o2)c1`, for which the displacement worked out at 0.6%. As for `CCOc1ccc2nc(SC)nc(C)c2c1`, the displacement came to -3.6%. Take `Cc1cccc(C=Nc2ccc(O)cc2)c1`: the displacement was determined as -8.4%. Under `O=C(O)c1cc(S(=O)(=O)N2CCCCC2)ccc1O` stands -1.5%; under `O=C(Nc1cccc2ccccc12)c1ccc(S(=O)(=O)N2CCCCC2)cc1`, -8.9%; under `c1ccc(Oc2cccc(CSc3nnnn3-c3ccccc3)c2)cc1`, 1%.

Consider `CSc1ccc(/C=N/NC(=O)c2cc(C)[nH]n2)cc1`, for which the displacement turned out to be 3.8%. `C=CCOc1ccc(Cl)cc1/C=C1/SC(=S)NC1=O`: the displacement is -2.6%.

As to `COc1ccc(NC2(c3ccccc3)C(=O)c3c(Cl)c(Cl)c(Cl)c(Cl)c3C2=O)cc1`, the displacement came to 4.4%. For `CC1=C(C(=O)Nc2cc(Cl)ccc2C)C(c2ccccc2Br)NC(=S)N1` (stereo not drawn) the value was -8.3%; for `COc1ccc(/C=c2\sc3nc(-c4ccccc4)nn3c2=O)cc1`, 77.5%; for `c1ccc(CCSc2nc3ccccc3[nH]2)cc1`, 6.2%. For `COc1ccc2c(c1)C1C=CCC1C(c1ccc([N+](=O)[O-])cc1)N2` (stereo not drawn) the value was -0.8%. Under `O=C1c2ccccc2C(=O)c2c(NCCO)ccc(NCCO)c21` stands 46.4%.

As for `O=C(COc1ccccc1[N+](=O)[O-])Nc1cc(-c2nc3ccccc3o2)ccc1Cl`, the displacement was determined as 91.6%. Under `O=C(O)CCCN1C(=O)/C(=C\c2ccc(-c3cccc([N+](=O)[O-])c3)o2)SC1=S` stands 59%; under `CC(C)(C)c1ccc(OCCn2cc(/C=C3/SC(=S)NC3=O)c3ccccc32)cc1`, 15.2%; under `CC(C)C1=NN2C(=N)/C(=C/c3ccc(-c4cccc(C(=O)O)c4)o3)C(=O)N=C2S1`, -26.4%. For `CCOc1cc(OCC)cc(C(=O)Nc2ccc(-c3nc4ncccc4o3)cc2)c1` the value was 0.6%; for `COc1ccc(-c2ccc(/C=C3\C(=O)NC(=O)N(c4ccc(Cl)cc4)C3=O)o2)c([N+](=O)[O-])c1`, 47%; for `COC(=O)c1cnn2c1NC(c1ccccc1)CC2C(F)(F)F` (stereo not drawn), 6.5%.

Turning to `O=C1CC(N2CCN(Cc3ccccc3)CC2)C(=O)N1c1ccc(Cl)c(Cl)c1` (stereo not drawn), the displacement turned out to be 1.7%.

Regarding `CCOC(=O)C1=C(C)N=c2s/c(=C\c3cc(Br)c(O)c(OC)c3)c(=O)n2C1c1ccc(OC)c(OC)c1` (stereo not drawn), the displacement is -85.1%. For `COc1ccc(Br)cc1/C=C/C(=O)Nc1ccc(C)cc1[N+](=O)[O-]` the value was 87.4%; for `O=C(Nc1ccc2c(c1)OCO2)c1ccccc1[N+](=O)[O-]`, -5.9%; for `COc1ccc(-n2c(SCC(=O)Nc3ccc(C)cc3)nc(O)c(Cc3ccccc3)c2=O)cc1`, 22.8%. Under `COC(=O)c1sccc1NC(=O)c1cc(-c2cccs2)nc2ccccc12` stands 60.4%; under `C(=C(\c1ccccc1)c1nc2ccccc2[nH]1)/c1ccco1`, 2.2%. Under `Cc1cc(NC(=O)c2ccc(Cl)cc2Cl)ccc1NC(=O)c1ccccc1` stands -2.3%; under `CCc1ccc(OCC(=O)Nc2ccc3ccccc3c2)cc1`, 11.4%; under `Cc1ccc(-c2ccccc2)n1-c1cccc(C(=O)O)c1`, 1.2%.

On to `O=C(c1cccc(I)c1)N1CCN(c2ccccn2)CC1`, for which the displacement was 6.9%. In the case of `CCOC(=O)c1ccc(Nc2nc3nonc3nc2NC(C)C)cc1`, the displacement was -7.1%.

`O=C1OC(c2ccc(F)cc2)=N/C1=C\c1cccc(Br)c1`: the displacement is 74.2%. Under `CCOC(=O)c1c(NC(=O)c2ccccc2)sc2c1CCC/C2=N/O` stands -0.2%; under `Cc1ccc(-n2nc3cc(C)c(NC(=O)c4cccc(Cl)c4)cc3n2)cc1`, -4.2%. As to `COc1cc(/C=C2/SC(=S)N(C)C2=O)cc(Br)c1OCCOc1ccccc1C`, the displacement was -2%. For `CCc1ccc(NC(=O)C(=O)NCc2ccccc2OC)cc1` the value was 6.8%; for `COc1cc(/C=c2\sc3nc4ccccc4n3c2=O)cc(I)c1OCC(=O)O`, -4.2%.

As to `Cn1c(=O)c(N)c2c3c(c(Br)ccc31)C(=O)c1ccccc1-2`, the displacement is 159%. Under `O=C1c2ccccc2C(=O)N1c1ncc(Cc2cccc(C(F)(F)F)c2)s1` stands -5.8%; under `COc1ccc(N(CC(=O)Nc2cccc(Br)c2)S(=O)(=O)c2ccc(C)cc2)c(OC)c1`, -1.5%; under `CCOC(=O)C1=C(O)/C(=C/c2ccccc2)SC1=Nc1cccc2ccccc12`, 14.5%. Under `CCOC(=O)c1c(-c2ccccc2)oc2ccc(OC(=O)c3ccc(OC)c(OC)c3)cc12` stands 8.8%.

`CN(C)c1ccc(/C=c2\sc3nc4ccccc4n3c2=O)cc1`: the displacement was found to be 107%. For the compound `O=C(Nc1ccc(-c2nc3ccccc3c(=O)o2)cc1)c1cccc([N+](=O)[O-])c1`, the displacement is -5.5%. Under `CCOC(=O)c1ccccc1NC(=O)c1ccc(N(Cc2ccc(Cl)cc2)S(C)(=O)=O)cc1` stands 12.1%. As to `CCOC(=O)C1=C(C)N=c2s/c(=C\c3ccc(OC)c(OC)c3OC)c(=O)n2C1c1ccccc1` (stereo not drawn), the displacement stood at 210%.

In the case of `CCn1cc(C(=O)NN)c(=O)c2cc(F)c(N3CCCCC3)cc21`, the displacement amounted to 17.4%. Under `CCc1ccc(NC(=O)C(=O)NCCCO)cc1` stands 5%.

For `O=C(NC(=S)NC1CCSC1=O)c1ccco1` (stereo not drawn), the displacement was 1%. On to `Cc1ccc(C(=O)NCCCN2CCOCC2)c2ccccc12`, for which the displacement was -1.8%. For `O=C(CSCC(=O)Nc1cccc(C(F)(F)F)c1)Nc1ccccc1` the value was -10.4%. As to `N#C/C(=C/c1ccc(C#N)cc1)C(=O)Nc1cccc(Br)c1`, the displacement came out at -8.5%. Take `COc1ccc(/C=C2\SC(=S)N(NC(=O)c3cccnc3)C2=O)cc1`: the displacement is 3.4%. Under `COc1ccc(C(=O)N2CCN(Cc3ccccc3F)CC2)cc1OC` stands 56%; under `CCOC(=O)C1=C(O)/C(=C/c2ccc(N(C)C)cc2)SC1=Nc1ccc(OC)cc1`, 3.8%. Regarding `COc1ccccc1NC(=O)c1c(NC(=O)Cc2ccccc2)sc2c1CCCCC2`, the displacement stood at 9.3%. Under `Cc1cc(N2C(=O)NC(=O)/C(=C\c3ccc(N(C)C)o3)C2=O)ccc1Br` stands 153%; under `O=C(/C=C/c1ccc(-c2ccccc2)o1)c1ccc(F)cc1`, 54.3%; under `O=C(Nc1ccccn1)c1cc(-c2ccc(Cl)c(Cl)c2)nc2ccccc12`, 10%.

`CN1CCC(O)N1C(=O)c1ccccc1O` (stereo not drawn): the displacement is 12.7%.

On to `Cc1ccc(C2/C(=C(\O)c3ccccc3)C(=O)C(=O)N2c2nncs2)cc1` (stereo not drawn), for which the displacement came out at 11.3%. Under `Cc1ccc(/C=N/N=C/c2ccc(C)cc2)cc1` stands 2.2%; under `C=CCNC(=O)CN(c1ccc(OC)cc1OC)S(=O)(=O)c1ccc(C)cc1`, 8.5%.

Take `Cc1cc(Br)cc2c1NC(=O)C21OCCO1`: the displacement is -4.3%.

For `Cn1c(/C=C/c2cn(C)c3ccccc23)nc2ccccc2c1=O`, the displacement is 40.9%. On to `Cc1ccc(-c2csc(/C(C#N)=C/c3sccc3C)n2)c(C)c1`, for which the displacement turned out to be 69.3%.

Regarding `COc1ccc(N(CC(=O)Nc2cccc(C)c2)S(=O)(=O)c2ccc(C)cc2)c(OC)c1`, the displacement came to 3.6%.

The record behind these values is PubChem BioAssay AID1240 (Sanford-Burnham Center for Chemical Genomics, 2008).
